Calls of active or inactive are those of the source. Unless noted, calls follow the shape of the dose curve; as a rule, active = well fitted curve in the direction sought with a large enough effect in the repeat runs; inconclusive = weak or mixed curves; inactive = no such curve, though single readings can be large; an effect the other way counts as inactive or inconclusive.
Assays:
[1] = qHTS assay to identify small molecule antagonists of the glucocorticoid receptor (GR) signaling pathway - cell viability counter screen (AID 720693); also: nearly all actives have a fitted effect of over 55% in size
[2] = qHTS assay for identifying genotoxic compounds that show differential cytotoxicity against isogenic chicken DT40 cell lines with known DNA damage response pathways - Rad54/Ku70 mutant cell line (AID 743015); also: nearly all actives have a fitted effect of over 60% in size; also: potency is read from the fitted curve at half-maximal effect
[3] = qHTS assay to identify small molecule antagonists of the androgen receptor (AR) signaling pathway using the MDA cell line - cell viability counter screen (AID 743041; also: nearly all actives have a fitted effect of over 45% in size)
Outline: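 Viability counter screen run alongside the AR antagonist reporter: cells seeded 5 h before compound, R1881 added, 16 h incubation at 37C without CO2, fluorescent CellTiter-Fluor signal quantified.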

[4] = qHTS assay to identify small molecule antagonists of the thyroid receptor (TR) signaling pathway - cell viability counter screen (AID 743064); also: nearly all actives have a fitted effect of over 50% in size
Outline: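 GH3.TRE-Luc cells, 4 h pre-plating; cpd + T3 1 nM final; 37 °C 23.5 h; CellTiter-Fluor 30 min; fluorescence read.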

[5] = qHTS assay to identify small molecule antagonists of the thyroid receptor (TR) signaling pathway (AID 743065); also: nearly all actives have a fitted effect of over 55% in size; also: potency is read from the fitted curve at half-maximal effect
Outline: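 GH3.TRE-Luc rat pituitary cells carrying two TR response elements driving luciferase were plated for 4 h, given compound plus 1 nM T3 (final), and incubated 23.5 h at 37 C. ONE-Glo luminescence measured reporter inhibition; CellTiter-Fluor fluorescence tracked cytotoxicity.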

[6] = tested on: thyroid hormone receptor (rat, GH3 cells); test: qHTS assay to identify small molecule agonists of the thyroid receptor (TR) signaling pathway (AID 743066; calls by dose curve)
[7] = biological target: Estrogen receptor (Homo sapiens) (UniProt P03372); test: qHTS assay to identify small molecule antagonists of the estrogen receptor alpha (ER-alpha) signaling pathway (AID 743069; active = well fitted curve in the direction sought with a large enough effect in the signal ratio in the repeat runs, not every such curve was filed as active; inconclusive = weak or mixed curves, or effect the other way; inactive = no such curve, though single readings can be large or run the other way; the % refers to the signal ratio)
Chain of Estrogen receptor (Homo sapiens) (P03372 whole entry, looked up): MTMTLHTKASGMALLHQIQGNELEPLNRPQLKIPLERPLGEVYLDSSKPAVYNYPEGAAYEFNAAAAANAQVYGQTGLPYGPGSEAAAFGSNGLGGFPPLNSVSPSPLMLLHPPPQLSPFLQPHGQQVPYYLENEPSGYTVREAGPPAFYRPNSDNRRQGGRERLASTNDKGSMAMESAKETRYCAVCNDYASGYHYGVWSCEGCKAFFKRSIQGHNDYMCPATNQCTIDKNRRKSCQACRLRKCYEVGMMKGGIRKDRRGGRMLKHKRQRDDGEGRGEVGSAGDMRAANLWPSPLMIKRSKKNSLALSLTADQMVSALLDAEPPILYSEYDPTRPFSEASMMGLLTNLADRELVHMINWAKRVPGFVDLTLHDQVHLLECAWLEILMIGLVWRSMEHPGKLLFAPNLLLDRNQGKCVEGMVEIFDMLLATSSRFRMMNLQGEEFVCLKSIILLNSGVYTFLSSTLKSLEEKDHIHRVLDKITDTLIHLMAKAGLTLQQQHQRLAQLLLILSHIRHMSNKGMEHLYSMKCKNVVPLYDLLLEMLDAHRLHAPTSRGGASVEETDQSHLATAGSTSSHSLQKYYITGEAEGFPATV
Outline: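 Estradiol-stimulated ER-alpha-UAS-bla HEK293 cells, 18 hr compound exposure at 37C. LiveBLAzer B/G substrate, 2 hr RT, fluorescence read.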

[8] = biological target: Estrogen receptor (Homo sapiens) (UniProt P03372); test: qHTS assay to identify small molecule agonists of the estrogen receptor alpha (ER-alpha) signaling pathway (AID 743075; calls by dose curve;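 also: HEK293 GripTite cells with ER-alpha and UAS-driven beta-lactamase reporter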; also: potency is read from the fitted curve at half-maximal effect)
[9] = biological target: Estrogen receptor (Homo sapiens) (UniProt P03372); test: qHTS assay to identify small molecule agonists of the estrogen receptor alpha (ER-alpha) signaling pathway using the BG1 cell line (AID 743079); conditions: BG1Luc4E2 cells, ERE-luciferase agonist, 22 h; activation: at 70.3 µM (top of the series); also: nearly all actives have a fitted effect of over 20% in size; also: potency is read from the fitted curve at half-maximal effect
[10] = qHTS assay to identify small molecule antagonists of the estrogen receptor alpha (ER-alpha) signaling pathway using the BG1 cell line (AID 743080; calls by dose curve;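 also: BG1 cells stimulated with 17beta-estradiol alongside compound; nearly all actives have a fitted effect of over 25% in size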)
Outline: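 Quantitative HTS on the Tox21 10K library: BG1 cells with endogenous ER-alpha and ERE-luciferase reporter, 17beta-estradiol stimulation, 21.5 h compound exposure, luminescence endpoint with parallel fluorescence cytotoxicity counter-read.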

[11] = qHTS assay to identify small molecule antagonists of the estrogen receptor alpha (ER-alpha) signaling pathway using the BG1 cell line - cell viability counter screen (AID 743081);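 also: compound given together with 17beta-estradiol as the ER stimulus; nearly all actives have a fitted effect of over 45% in size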
Aromatase (Homo sapiens) = Aromatase (Homo sapiens) (UniProt P11511); test: qHTS assay to identify aromatase inhibitors (AID 743083); also: nearly all actives have a fitted effect of over 55% in size
Chain of Aromatase (Homo sapiens) (P11511 whole entry, looked up): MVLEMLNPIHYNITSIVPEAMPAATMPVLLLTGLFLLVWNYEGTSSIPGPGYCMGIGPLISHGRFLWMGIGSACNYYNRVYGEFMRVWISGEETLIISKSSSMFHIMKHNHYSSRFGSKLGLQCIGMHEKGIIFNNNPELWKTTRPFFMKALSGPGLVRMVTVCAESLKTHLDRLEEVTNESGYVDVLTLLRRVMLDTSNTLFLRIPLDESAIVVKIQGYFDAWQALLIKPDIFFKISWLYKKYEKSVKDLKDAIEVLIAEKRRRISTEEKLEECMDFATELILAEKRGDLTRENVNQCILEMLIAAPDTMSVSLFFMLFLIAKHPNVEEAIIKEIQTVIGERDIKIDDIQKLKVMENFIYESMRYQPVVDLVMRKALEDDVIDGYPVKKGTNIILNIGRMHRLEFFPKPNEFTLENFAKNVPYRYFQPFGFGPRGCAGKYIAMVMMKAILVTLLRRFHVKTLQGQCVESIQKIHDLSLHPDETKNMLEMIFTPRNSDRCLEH

[12] = qHTS assay to identify small molecule antagonists of the androgen receptor (AR) signaling pathway - cell viability counter screen (AID 743033; also: nearly all actives have a fitted effect of over 45% in size)
[13] = qHTS assay to identify small molecule antagonists of the estrogen receptor alpha (ER-alpha) signaling pathway - cell viability counter screen (AID 743074; calls by dose curve;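 also: HEK293 cells carrying ER-alpha-UAS-bla reporter stimulated with 17beta-estradiol; nearly all actives have a fitted effect of over 45% in size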)
[14] = biological target: Androgen receptor (Homo sapiens) (UniProt P10275); test: qHTS assay to identify small molecule agonists of the androgen receptor (AR) signaling pathway (AID 743036; active = well fitted activation curve with a large enough effect in the signal ratio in the repeat runs, with a control signal flat, not every such curve was filed as active; inconclusive = weak or mixed curves, or effect the other way; inactive = no such curve, though single readings can be large or run the other way; the % refers to the signal ratio)
Chain of Androgen receptor (Homo sapiens) (P10275 whole entry, looked up): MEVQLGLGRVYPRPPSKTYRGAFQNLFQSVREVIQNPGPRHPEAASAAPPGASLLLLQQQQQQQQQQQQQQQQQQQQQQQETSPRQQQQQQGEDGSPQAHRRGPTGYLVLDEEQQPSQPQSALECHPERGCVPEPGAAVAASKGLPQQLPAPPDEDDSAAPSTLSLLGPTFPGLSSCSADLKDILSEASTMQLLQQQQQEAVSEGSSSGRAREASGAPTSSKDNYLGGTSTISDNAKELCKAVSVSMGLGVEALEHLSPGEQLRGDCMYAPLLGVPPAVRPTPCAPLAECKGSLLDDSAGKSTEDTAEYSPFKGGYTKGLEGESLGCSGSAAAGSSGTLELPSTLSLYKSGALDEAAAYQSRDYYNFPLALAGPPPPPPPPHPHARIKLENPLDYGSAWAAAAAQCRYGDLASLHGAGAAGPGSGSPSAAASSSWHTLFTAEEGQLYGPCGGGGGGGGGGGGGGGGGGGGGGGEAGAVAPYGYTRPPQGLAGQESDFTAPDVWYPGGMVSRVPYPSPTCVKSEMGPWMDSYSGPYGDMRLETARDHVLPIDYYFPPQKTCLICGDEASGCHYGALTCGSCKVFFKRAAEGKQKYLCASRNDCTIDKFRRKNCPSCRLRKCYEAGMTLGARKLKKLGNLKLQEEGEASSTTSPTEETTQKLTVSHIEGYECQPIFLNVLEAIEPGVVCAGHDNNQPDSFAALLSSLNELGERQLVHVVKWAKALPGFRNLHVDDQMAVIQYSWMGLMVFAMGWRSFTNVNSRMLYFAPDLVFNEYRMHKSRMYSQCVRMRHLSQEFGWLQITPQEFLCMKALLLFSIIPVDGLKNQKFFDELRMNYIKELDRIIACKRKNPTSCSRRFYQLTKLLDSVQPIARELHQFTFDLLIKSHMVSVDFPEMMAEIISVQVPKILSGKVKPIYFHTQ
Outline: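 AR-bla HEK293 cells, 2,000/well; 4 h preincubation 37C/5% CO2; compound (DMSO) 16 h at 37C; LiveBLAzer B/G FRET substrate 2 h RT; fluorescence intensity read-out.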

[15] = biological target: Androgen receptor (Homo sapiens) (UniProt P10275); test: qHTS assay to identify small molecule agonists of the androgen receptor (AR) signaling pathway using the MDA cell line (AID 743040; also: nearly all actives have a fitted effect of over 20% in size)
Outline: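 Luminescence from ONE-Glo, read after 30 min at room temperature, reflects MMTV-driven luciferase in MDA-kb2 cells (AR- and GR-responsive). Treatment lasted 16 h at 37C, 0% CO2.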

[16] = biological target: Androgen receptor (Homo sapiens) (UniProt P10275); test: qHTS assay to identify small molecule antagonists of the androgen receptor (AR) signaling pathway using the MDA cell line (AID 743042; also: nearly all actives have a fitted effect of over 55% in size)
Outline: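 MDA-kb2 cells (human breast carcinoma, stably carrying an MMTV-luciferase reporter responsive to AR and GR) were plated at 3,000 cells/well and preincubated 5 hr at 37C, then given compound plus R1881 agonist for 16 h. ONE-Glo luminescence was read.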

[17] = biological target: Androgen receptor (Homo sapiens) (UniProt P10275); test: qHTS assay to identify small molecule antagonists of the androgen receptor (AR) signaling pathway (AID 743035; active = well fitted inhibition curve with a large enough effect in the signal ratio in the repeat runs, not every such curve was filed as active; inconclusive = weak or mixed curves, or effect the other way; inactive = no such curve, though single readings can be large or run the other way; the % refers to the signal ratio; also: potency is read from the fitted curve at half-maximal effect)
Outline: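 Beta-lactamase FRET read (2 h RT incubation with LiveBLAzer B/G) following 16 h of compound plus R1881 treatment of AR-UAS-bla HEK293 cells, which had been pre-incubated 4 h at 37C.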

[18] = qHTS assay for identifying genotoxic compounds that show differential cytotoxicity against isogenic chicken DT40 cell lines with known DNA damage response pathways - wild type cell line (AID 743012); also: potency is read from the fitted curve at half-maximal effect; nearly all actives have a fitted effect of over 60% in size
Outline: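 First, wild type DT40 cells were plated at 300 per well and equilibrated about 0.5 h at 37 C/5% CO2. Next, compounds in DMSO were added and exposure lasted 40 h. Finally, CellTiter-Glo was added for 30 min at room temperature and luminescence recorded.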

[19] = qHTS assay for identifying genotoxic compounds that show differential cytotoxicity against isogenic chicken DT40 cell lines with known DNA damage response pathways - Rev3 mutant cell line (AID 743014)

Measured: Potency

O=C(OCc1ccccc1)c1cccnc1
active: [2] 6.68 µM
not listed: [12] | [13] | [14] | [15] | [16] | [17] | [18] | [19]
inactive: all other assays above

NC(=O)OC[C@@H]1[C@H](NC(=O)/C(=N\OCC(=O)O)c2csc(N)n2)C(=O)N1S(=O)(=O)O
inactive: [1] | [2] | [12] | [3] | [5] | [6] | [13] | [11]

Cc1cc(C)c(NC(=O)C[C@H](CC(=O)O)c2cccc3ccccc23)c(C(=O)N2CCC3(CCCC3)CC2)c1
active: [9] 29.8 µM
not listed: [4] | [12] | [13] | [17] | [18] | [19]
inactive: all other assays above

CC(O)[C@H]1CC[C@H]2[C@@H]3CC[C@@H]4C[C@@H](O)CC[C@]4(C)[C@H]3CC[C@]12C (stereo partly drawn)
active: [8] 3.38 µM [inconclusive] | [9] 9.44 µM
not listed: [2] | [14] | [15] | [16] | [17] | [18] | [19]
inactive: all other assays above

COCC(=O)Nc1cc(Sc2ccccc2)ccc1N=C(NC(=O)OC)NC(=O)OC
active: [5] 23.7 µM
inactive: [1] | [12] | [6] | [7] | [13] | [8] | [9] | [10] | [11] | Aromatase (Homo sapiens)

COC(=O)[C@H]1[C@H]2C[C@@H]3c4[nH]c5cc(OC)ccc5c4CCN3C[C@H]2C[C@@H](OC(=O)/C=C/c2cc(OC)c(OC)c(OC)c2)[C@@H]1OC
not listed: [2] | [5] | [12] | [14] | [17] | [18] | [19]
inactive: all other assays above

C[N+](C)(CCCCCC[N+](C)(C)C1c2ccccc2-c2ccccc21)C1c2ccccc2-c2ccccc21
not listed: [2] | [13] | [14] | [15] | [16] | [17] | [18] | [19]
inactive: all other assays above

O=C(O)CO.[NH2-].[NH2-].[Pt+2]
inactive: [1] | [5] | [6] | [7] | [13] | [8] | [9] | [10] | [11] | Aromatase (Homo sapiens)

CC(Oc1ccccc1)C(=O)N[C@@H]1C(=O)N2[C@@H]1SC(C)(C)[C@@H]2C(=O)O (stereo partly drawn)
not listed: [12] | [14] | [15] | [16] | [17] | [18] | [19]
inactive: all other assays above

CCOC(=O)c1cc(-c2ccccc2)nc2ccc(C)cc12
not listed: [2] | [4] | [5] | [6] | [7] | [14] | [18] | [19]
inactive: all other assays above

CC(C)CN(C[C@@H](O)[C@H](Cc1ccccc1)NC(=O)O[C@@H]1CCOC1)S(=O)(=O)c1ccc(N)cc1
inactive: [1] | [14] | [15] | [3] | [16] | [7] | [13] | [8] | [11] | Aromatase (Homo sapiens)
active: [17] 26.8 µM

C=C1CC2C3CCC4=CC(=O)C=C[C@]4(C)[C@@]3(F)[C@@H](O)C[C@]2(C)[C@@]1(O)C(=O)COC(C)=O (stereo partly drawn)
inactive: [1] | [2] | [12] | [3] | [4] | [5] | [6] | [13] | [8] | Aromatase (Homo sapiens)

C=CC[C@@H]1/C=C(\C)C[C@H](C)C[C@H](OC)[C@H]2O[C@@](O)(C(=O)C(=O)N3CCCC[C@H]3C(=O)O[C@H](/C(C)=C/[C@@H]3CC[C@@H](O)[C@H](OC)C3)[C@H](C)[C@@H](O)CC1=O)[C@H](C)C[C@@H]2OC
active: [18] 5.31 µM | [19] 4.22 µM | [2] 6.68 µM | [17] 16.9 µM
not listed: [1] | [3] | [4] | [7] | [11] | Aromatase (Homo sapiens)
inactive: all other assays above

— PubChem BioAssay (Tox21)
